ChEMBL document CHEMBL3988442, “University of Dundee, Small-Polar-MMV Screening Library” (2021)

What follows are compounds tested against AMP-activated protein kinase, AMPK (Homo sapiens) (UniProt P54646+O43741+P54619+Q9UGJ0+Q9Y478+Q13131+Q9UGI9) (assay: AMP-dependent Kinase enzyme assay. An in vitro enzyme assay that detects ADP turnover that is directly proportional to AMPK activity. This uses naive AMPK that is activated during the assay with MK-8722). Conditions: 30 µM.
Format: functional
Design: scale not given: direction of the effect not stated beside the values
For NC(=O)c1ccnc(N2CCCC(CO)(Cc3ccc(F)cc3)C2)c1 (stereo not given), the Percent Effect was 16.1%. CCCN1CCC(N2CCC(Cn3cc(C4CC4)nn3)CC2)CC1 showed a Percent Effect of 2.68%. Work on CCCc1nn(Cc2ccc(Br)s2)c(=O)o1 yielded a Percent Effect of 9.29%. With C[C@@H]1CN(C(=O)C2(Cn3cccn3)CC2)CC[C@@]1(O)C1CC1 the Percent Effect was -6.74%. COc1cccc2c1OCC(C(=O)NCc1ncc3c(n1)CCC3)C2 (stereo not given) was tested, and the Percent Effect was 6.59%. For CCOC(=O)C(C)Nc1ccc(CCN2CCOCC2)cc1 (stereo not given), the Percent Effect was -1.34%. Work on CCn1cc(CN2CCC(c3ncc(Cl)cc3S(C)(=O)=O)CC2)c(C)n1 yielded a Percent Effect of 4.95%. For CC(C)(C)NC(=O)c1cnc2n1CCCC2, the Percent Effect was 0.336%. Cc1ccc(-c2cc(C(=O)NCC3CCOC3)n[nH]2)s1 (stereo not given) showed a Percent Effect of -4.75%. Work on Cn1cc(NC(=O)N2CCCC2c2cccnc2)ccc1=O (stereo not given) yielded a Percent Effect of 42.2%. With COc1ccc(N2CCC(NS(=O)(=O)N(C)C(C)C)CC2)cc1 the Percent Effect was 13.8%. Work on CCN(CCOC)C(=O)c1ccc2c(c1)nc(N1CC[C@H](O)C1)n2C yielded a Percent Effect of 3.21%. CCn1cnnc1CNC(=O)N1CCOC(c2ccc(F)cc2)C1 (stereo not given) showed a Percent Effect of -5.45%. O=C(NCc1ccc(-n2cncn2)nc1)c1cc[nH]n1 gave a Percent Effect of 2.82%. In the case of CCNC(=O)C1CCN(Cc2ccc(C(=O)Nc3nnc(C)s3)cc2)C1 (stereo not given), the Percent Effect is reported as -2.87%. With CC1(NC(=O)CNC(=O)C(C)(C)C)CCc2ccccc2C1 (stereo not given) the Percent Effect was 7.71%. For COC(=O)C1CN(Cc2cc(F)ccc2Br)CCO1 (stereo not given), the Percent Effect was -6.48%. O=C1NCC(C(=O)NCc2ccccc2CN2CCOCC2)N1 (stereo not given) gave a Percent Effect of -5.09%. Cc1csc(CCNC(=O)N2CCC(NC(=O)OC(C)(C)C)CC2)n1 showed a Percent Effect of -1.4%. Compound CC(C)c1ccc(/C=C/CC(=O)NC2CCN(C(N)=O)CC2)cc1 has a Percent Effect of -2.39%.
